For four molecules, z-score and composite z-score results are on record in PubChem BioAssay.

Structures are written as SMILES. Active and inactive are the calls of the source.

A short description of assay [1]: optical density shifts of acrAB sulA E. coli – strain DRC41, OD650, 48 h, E. coli filamentation inducer project, primary screen (AID 1152).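 Also: E. coli MC1000 strain DRC41 lacking acrAB efflux pump and sulA.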 The conditions noted are these: higher = more signal, called active from +8 up or from −8 down.
Assay [2] is described as follows: probe aLefty1 binding on compound microarray – biochemical, small-molecule microarray, 635/667 nm fluorescence, primary screen (AID 1153).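 Also: score merges spot fluorescence with signal-to-noise ratio from the scanned slide images.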 Particulars: higher = more signal.
A short description of assay [3]: plasmodial surface anion channel blockers, osmotic lysis – cell-based, P. falciparum Indochina, OD700, 1 h, primary screen (AID 1154). The conditions noted are these: P. falciparum Indochina infected RBC osmotic lysis, higher = more signal, called active from +8 up or from −8 down.
Assay [4] in a line: plasmodial surface anion channel blockers, osmotic lysis – cell-based, P. falciparum Indochina, OD700, 2 h, primary screen (AID 1155).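 Also: lysis reports solute entry through the parasite surface anion channel PSAC.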 The conditions noted are these: P. falciparum Indochina infected erythrocytes, higher = more signal, called active from +8 up or from −8 down.
Assay [5] in a line: changes in parasitized red cell lysis, either direction – P. falciparum Indochina, OD700, 3 h, PSAC antagonist project, primary screen (AID 1156). Particulars: P. falciparum-infected erythrocytes, osmotic lysis, higher = more signal, called active from +8 up or from −8 down.
Assay [6] is described as follows: plasmodial surface anion channel blockers, osmotic lysis – cell-based, P. falciparum Indochina, OD700, 18 h, primary screen (AID 1157). The conditions noted are these: P. falciparum Indochina infected erythrocytes, osmotic lysis OD700, 18 h; higher = more signal, called active from +8 up or from −8 down.
Assay [7] is described as follows: S6 kinase pathway phospho-S6 level changes – cell-based, A549, cytoblot, luminescence, serum-stimulated, primary screen (AID 1158).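 Also: serum-stimulated A549 lung adenocarcinoma cells; signal is phosphorylated S6 detected by cytoblot immunostaining with HRP secondary.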 The conditions noted are these: 5 h, higher = more signal.
The target in assay [8] is NADPH oxidase 2 (Homo sapiens) (UniProt P04839). Description: compounds shifting NOX2 Amplex Red fluorescence – cell-based, HEK293-NOX2, PMA-stimulated, NOX inhibitor project, primary screen (AID 1159). Also: test concentration not given here. Particulars: 45 min, higher = more signal, called active from +8 up or from −8 down.
In assay [9] the target is NADPH oxidase 4 (Homo sapiens) (UniProt Q9NPH5). Description: compounds shifting NOX4 Amplex Red fluorescence – cell-based, HEK293-NOX4, tetracycline-induced, NOX inhibitor project, primary screen (AID 1160). Particulars: HEK293-NOX4, Amplex Red H2O2 fluorescence, 45 min; higher = more signal, called active from +8 up or from −8 down.
The target of assay [10] is NADPH oxidase 5 (Homo sapiens) (UniProt Q96PH1). Nature of the assay: compounds shifting NOX5 Amplex Red fluorescence – cell-based, HEK293-NOX5, NOX inhibitor project, primary screen (AID 1161). The conditions noted are these: HEK293-NOX5, ionomycin, 45 min, higher = more signal.
Assay [11] is described as follows: compound effects on lung adenocarcinoma cell viability – A549, calcein-AM fluorescence, 48 h, basal, profiling panel (AID 1162). Also: test concentration not given here. The conditions noted are these: higher = more signal.
Assay [12] is described as follows: compound effects on differentiated 3T3-L1 adipocyte viability – cell-based, 3T3-L1 adipocytes, calcein-AM fluorescence, 48 h, basal, profiling panel (AID 1163). Also: test concentration not given here. The conditions noted are these: 3T3-L1 adipocytes viability, higher = more signal.
The nature of assay [13]: compound effects on hepatocellular carcinoma cell viability – HepG2, calcein-AM fluorescence, 48 h, basal, profiling panel (AID 1164). Also: test concentration not given here. The conditions noted are these: higher = more signal.
The nature of assay [14]: compound effects on multiple myeloma cell viability – MM1S, calcein-AM fluorescence, 48 h, basal, profiling panel (AID 1165). Also: test concentration not given here. The conditions noted are these: higher = more signal.
Assay [15] is described as follows: calcein-AM signal in unstimulated myeloma cells – cell-based, calcein-AM fluorescence, 48 h, PK04 Diversity Set, profiling panel (AID 1166).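 Also: cells grown under basal conditions without added stimulus; test concentration not given here.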 Particulars: RPMI8226 myeloma viability, higher = more signal.
Assay [16] is described as follows: JC-1 mitochondrial signal, unstimulated HepG2 cells – cell-based, JC-1 fluorescence, 24 h, 100 nL compound, profiling panel (AID 1167). Also: test concentration not given here. Particulars: HepG2 mitochondrial potential, higher = more signal.
A short description of assay [17]: JC-1 mitochondrial signal, unstimulated adipocytes – cell-based, JC-1 fluorescence, 3T3-L1 adipocytes, 24 h, 100 nL compound, profiling panel (AID 1168). Also: test concentration not given here. The conditions noted are these: JC-1 mitochondrial fluorescence, higher = more signal, called active from +8 up or from −8 down.
Assay [18] can be described thus: JC-1 mitochondrial signal, unstimulated myeloma cells – cell-based, JC-1 fluorescence, RPMI8226, 24 h, 100 nL compound, profiling panel (AID 1169). Also: test concentration not given here. Particulars: JC-1 mitochondrial potential fluorescence, higher = more signal.
Assay [19] can be described thus: JC-1 mitochondrial signal, unstimulated MM1S myeloma – cell-based, JC-1 fluorescence, 24 h, 100 nL compound, profiling panel (AID 1170). Also: test concentration not given here. Particulars: MM1S mitochondrial potential, higher = more signal.
The nature of assay [20]: resazurin metabolic signal in A549 cells – cell-based, resazurin fluorescence, 24 h, PK04 Diversity Set, profiling panel (AID 1171). Also: test concentration not given here. The conditions noted are these: A549 viability, higher = more signal, called active from +8 up or from −8 down.

Chain of NADPH oxidase 2 (Homo sapiens) (P04839 whole entry, looked up): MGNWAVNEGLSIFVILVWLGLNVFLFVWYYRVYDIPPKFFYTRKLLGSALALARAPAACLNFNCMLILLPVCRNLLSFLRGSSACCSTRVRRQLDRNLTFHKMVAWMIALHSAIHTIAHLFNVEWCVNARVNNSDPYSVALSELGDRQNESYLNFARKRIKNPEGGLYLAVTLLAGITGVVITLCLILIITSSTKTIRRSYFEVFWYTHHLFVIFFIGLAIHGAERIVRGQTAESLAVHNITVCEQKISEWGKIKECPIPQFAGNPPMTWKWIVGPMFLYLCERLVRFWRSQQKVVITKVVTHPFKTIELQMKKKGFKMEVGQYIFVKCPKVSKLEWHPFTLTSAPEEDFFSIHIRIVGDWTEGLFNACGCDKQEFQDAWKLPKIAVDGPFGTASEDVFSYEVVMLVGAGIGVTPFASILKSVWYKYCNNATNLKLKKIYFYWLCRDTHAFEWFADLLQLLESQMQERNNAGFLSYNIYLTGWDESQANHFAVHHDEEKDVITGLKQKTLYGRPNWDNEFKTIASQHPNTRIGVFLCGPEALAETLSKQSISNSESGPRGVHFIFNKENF
Chain of NADPH oxidase 5 (Homo sapiens) (Q96PH1 whole entry, looked up): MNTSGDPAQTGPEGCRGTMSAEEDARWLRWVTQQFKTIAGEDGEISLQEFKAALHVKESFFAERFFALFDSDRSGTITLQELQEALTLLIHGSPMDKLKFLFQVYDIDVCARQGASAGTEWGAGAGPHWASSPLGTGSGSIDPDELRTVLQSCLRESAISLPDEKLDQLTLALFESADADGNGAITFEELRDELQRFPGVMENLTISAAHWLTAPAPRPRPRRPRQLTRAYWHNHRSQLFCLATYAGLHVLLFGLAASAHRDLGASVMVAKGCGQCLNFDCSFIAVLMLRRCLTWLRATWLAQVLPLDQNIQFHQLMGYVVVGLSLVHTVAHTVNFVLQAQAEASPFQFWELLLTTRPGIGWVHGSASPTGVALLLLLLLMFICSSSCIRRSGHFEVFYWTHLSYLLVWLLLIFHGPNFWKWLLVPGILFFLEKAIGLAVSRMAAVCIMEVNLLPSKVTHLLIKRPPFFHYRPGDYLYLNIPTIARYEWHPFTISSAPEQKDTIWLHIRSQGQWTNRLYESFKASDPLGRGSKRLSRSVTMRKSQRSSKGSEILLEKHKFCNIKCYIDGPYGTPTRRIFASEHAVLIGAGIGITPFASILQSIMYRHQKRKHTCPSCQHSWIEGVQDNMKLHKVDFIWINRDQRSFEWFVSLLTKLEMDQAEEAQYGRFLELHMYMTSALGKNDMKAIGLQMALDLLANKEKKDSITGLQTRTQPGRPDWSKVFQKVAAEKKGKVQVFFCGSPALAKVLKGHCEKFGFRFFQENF
Chain of NADPH oxidase 4 (Homo sapiens) (Q9NPH5 whole entry, looked up): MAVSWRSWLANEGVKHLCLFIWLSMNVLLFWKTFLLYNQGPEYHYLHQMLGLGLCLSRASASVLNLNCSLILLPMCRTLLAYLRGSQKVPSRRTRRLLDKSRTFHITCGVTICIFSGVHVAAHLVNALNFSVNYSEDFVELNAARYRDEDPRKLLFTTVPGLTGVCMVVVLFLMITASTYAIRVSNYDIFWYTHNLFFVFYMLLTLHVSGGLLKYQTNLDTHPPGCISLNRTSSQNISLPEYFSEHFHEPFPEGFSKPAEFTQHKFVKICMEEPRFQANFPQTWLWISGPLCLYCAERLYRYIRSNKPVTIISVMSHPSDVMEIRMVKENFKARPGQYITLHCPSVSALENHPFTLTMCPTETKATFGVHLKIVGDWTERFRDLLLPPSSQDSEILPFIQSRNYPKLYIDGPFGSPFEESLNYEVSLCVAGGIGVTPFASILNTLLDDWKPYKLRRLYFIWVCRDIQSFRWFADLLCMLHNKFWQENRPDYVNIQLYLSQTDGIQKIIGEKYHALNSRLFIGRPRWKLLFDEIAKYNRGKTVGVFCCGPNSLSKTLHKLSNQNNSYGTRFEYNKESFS

In the case of `O[C@@H](Cc1ccccc1)[C@H]1C2C=CCCC=C2CN1Cc1cccc(Cl)c1` (stereo not given in full), the z-score is 1.31 (inactive) in assay [1]; 2.58 (inactive) in assay [3]; 0.499 (inactive) in [4]; 1.33 (inactive) in assay [5]; 0.108 (inactive) in assay [6]; 0.399 in [7]. Besides, the z-score in [8] is -0.318 (inactive); in [9] it was -1.27 (inactive); in [10], -0.609; in assay [11], 0.675; in assay [12], -0.0495; in [13], 1.31. For the same molecule, the z-score is -3.23 in assay [14]; -2.25 in assay [15]; -0.241 in assay [16]; -0.173 (inactive) in [17]; -0.771 in assay [18]; -2.86 in [19]. Also, in assay [20], the z-score was -0.462 (inactive). The composite z-score in [2] was 0.0701.

As to `CCCC[C@@H]1C[C@H]1[C@@H](NC(=O)c1ccccc1)c1ccc(C(=O)OC)cc1`, the z-score in [1] was -2.42 (inactive); in assay [3], 12.2 (active); in assay [4], 1.91 (inactive); in [5], 0.57 (inactive); in [6], 0.643 (inactive); in assay [7] it was -0.728. The z-score in assay [8] is -1.14 (inactive); in [9] it was -2.96 (inactive); in [10] it was -0.585; in assay [11], -0.992; in assay [12], -0.334; in assay [13] it was -0.197. Further, the z-score in assay [14] was -1.2; in assay [15] it was -2.68; in [16], -2.55; in assay [17], -1.18 (inactive); in assay [18] it was 0.461; in assay [19], -1.12. The z-score in assay [20] is 0.571 (inactive). Further, the composite z-score in assay [2] amounted to 0.357.

For `COCCOC(=O)N1C(=O)[C@@]2(c3cc(C#CCCO)ccc31)[C@H](C(=O)N1CCCCCCC1)[C@H]1C(=O)O[C@H](c3ccccc3)[C@H](c3ccccc3)N1[C@@H]2c1ccc(OCCO)cc1`, the z-score in assay [1] is 0.712 (inactive); in [3], 7.78 (inactive); in assay [4], 1.37 (inactive); in [5], -1.22 (inactive); in [6], 0.982 (inactive); in [7], -0.215. For the same molecule, the z-score in assay [8] is 0.931 (inactive); in assay [9], 0.94 (inactive); in assay [10], 0.603; in [11], 0.338; in assay [12] it was 1.74; in assay [13], 0.155. Besides, the z-score in assay [14] was -0.284; in [15], -1.54; in assay [16] it was -1.68; in assay [17] it was -1.47 (inactive); in assay [18] it was -1.25; in assay [19], -1.02. For the same molecule, in [20], the z-score was 0.76 (inactive). For the same molecule, the composite z-score in [2] came out at 2.45.

On to `CCCC#C[Si](O[C@H](CC)c1cn(Cc2cccc(Cl)c2)nn1)(C(C)C)C(C)C`, for which the z-score in assay [1] was 1.68 (inactive); in assay [3], 0.131 (inactive); in [4], 0.659 (inactive); in [5] it was -0.871 (inactive); in assay [6] it was 0.283 (inactive); in [7], -0.131. Moreover, the z-score in [8] is 0.041 (inactive); in assay [9], 0.076 (inactive); in assay [10] it was 0.842; in assay [11] it was 1.19; in assay [12] it was -1.07; in assay [13] it was 1.58. Also, the z-score was -1.07 in [14]; -0.223 in assay [15]; -0.742 in [16]; -0.228 (inactive) in assay [17]; -0.112 in assay [18]; -0.916 in assay [19]. The z-score in assay [20] was 0.158 (inactive). The composite z-score in [2] was 0.171.
